Consider 99 compounds from PubChem BioAssay AID641 (Vanderbilt High Throughput Screening Facility, 2007).

Screen size: about 58,000 compounds; about 3,400 (5.9%) were called active.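 The calls were made as follows: active = luminescence count or its row- and column-corrected plate score outside the 99.7% band of the plate's sample wells, on either side; inactive = the rest.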 The sample as a whole holds a higher share of actives than the screen did.

The target of the assay is D(1A) dopamine receptor (Homo sapiens) (UniProt P21728). Description: D1 CRE-luciferase signal change, two-sided – cell-based, HEK293 D1, dopamine EC30, D1 allosteric modulator project, primary screen (AID 641). The settings on record: dopamine EC30 potentiation, at 10 µM, actives deviate in either direction.
D(1A) dopamine receptor (Homo sapiens), sequence (P21728 whole entry, looked up): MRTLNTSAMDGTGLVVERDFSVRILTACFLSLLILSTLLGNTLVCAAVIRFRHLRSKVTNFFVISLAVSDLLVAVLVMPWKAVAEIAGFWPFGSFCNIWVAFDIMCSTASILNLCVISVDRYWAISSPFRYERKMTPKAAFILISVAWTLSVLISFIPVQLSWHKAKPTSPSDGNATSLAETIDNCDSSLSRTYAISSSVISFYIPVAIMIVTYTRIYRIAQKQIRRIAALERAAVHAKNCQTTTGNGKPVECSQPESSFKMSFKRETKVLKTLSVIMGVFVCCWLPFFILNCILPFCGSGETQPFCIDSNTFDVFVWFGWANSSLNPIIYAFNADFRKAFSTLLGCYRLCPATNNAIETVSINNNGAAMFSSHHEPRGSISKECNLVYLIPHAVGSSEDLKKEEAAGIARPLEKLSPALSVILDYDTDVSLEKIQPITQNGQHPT
Consider `Cc1cc(=O)cc(C)[nH]1`, for which the B-score is -0.271 (inactive). On to `COc1ccc(OCC(=O)N2CCOCC2)cc1`, for which the B-score is 0.809 (inactive). The figure for `Cn1cc(S(=O)(=O)N2CCC(Cc3ccccc3)CC2)c(=O)n(C)c1=O` is 0.229 (inactive). `COCCn1nnnc1C(c1cc2ccc(OC)cc2[nH]c1=O)N1CCc2ccccc2C1` (centres undefined): the B-score was -0.278 (inactive).

With `CCOCC(=O)Nc1sc2c(c1C(=O)OCC)CCCC2`, the B-score is -0.0785 (inactive). The figure for `CCCCSc1nc2c(c(=O)n1CC)SC(C)C2` (centres undefined) is 9.06 (active); for `Cc1ccccc1NC(=O)c1cnn(-c2ccccc2)c1NC(=O)c1ccco1` it is -0.921 (inactive); for `N#CCCN1CCN(S(=O)(=O)c2ccc(S(=O)(=O)NC3CC3)cc2)CC1` it is -0.0246 (inactive). For the compound `O=C1c2oc3ccc(Br)cc3c(=O)c2C(c2cccc(F)c2)N1CCO` (centres undefined), the B-score is -0.882 (inactive). In the case of `Cc1ccc(C(c2nnnn2CS(=O)(=O)c2ccc(C)cc2)N2CCC(C(N)=O)CC2)cc1` (centres undefined), the B-score was 0.737 (inactive). For `CCOC(=O)c1[nH]c2c(c1C)C(=O)CC(c1ccc(N(C)C)cc1)C2` (centres undefined) the value was -1.04 (inactive); for `O=P(O)(CN1CCCCC1)CN1CCCCC1`, -0.0507 (inactive); for `CCCS(=O)(=O)N1CCC(C(=O)NCCc2ccc(OC)c(OC)c2)CC1`, 1.44 (active). For the compound `COc1ccc(NC(=O)Nc2cccc3cccnc23)cc1`, the B-score was -0.391 (inactive). Turning to `NS(=O)(=O)c1ccc(NS(=O)(=O)/C=C/c2ccccc2)cc1`, the B-score was 0.545 (inactive).

Regarding `Cc1ccc(C(c2sc3nc(C)nn3c2O)N2CCN(c3ccc(F)cc3)CC2)cc1` (centres undefined), the B-score is -1.2 (inactive). For `O=C(c1cccs1)N1CCN(Cc2ccc3c(c2)OCO3)CC1` the value was -0.554 (inactive); for `CCOc1ccc2[nH]c(=O)c(C(c3nnnn3CCOC)N3CCOCC3)cc2c1` (centres undefined), 10.2 (active); for `Fc1ccc(-c2nnc3sc(-c4ccc5c(c4)OCO5)nn23)cc1`, 0.575 (inactive). The figure for `Cc1ccc(S(=O)(=O)N2CC(=O)Nc3ccccc32)cc1C` is 0.0538 (inactive); for `CCn1c(=N)c(S(=O)(=O)c2ccc(F)cc2)cc2c(=O)n3ccccc3nc21` it is 4.93 (active).

With `Cc1cccc(NC(=O)c2ccc3ccccc3n2)n1`, the B-score is 0.542 (inactive).

Take `Cc1cc(/C=N/n2cnnc2)c(C)n1-c1ccc2ncccc2c1`: the B-score is -0.264 (inactive). Turning to `N#Cc1nc(COc2ccc(Cl)cc2)oc1N1CCCC1`, the B-score was 2.09 (inactive). The figure for `Cc1ccc(C(=O)NCCNS(=O)(=O)c2ccccc2)cc1` is -0.839 (inactive); for `O=C(O)COc1nsnc1N1CCOCC1` it is 0.787 (inactive). With `CCOC(=O)C1CCCN(C(=O)c2sc3nc(C)nc(N4CCOCC4)c3c2C)C1` (centres undefined), the B-score was -3.4 (active). Consider `CCCCn1c(SCC(=O)NCC2CCCO2)nc2ccc(N3CCOCC3)cc2c1=O` (centres undefined), for which the B-score was 0.249 (inactive). With `COc1cccc(NC(=O)Nc2nnc(N3CCCCC3C)s2)c1` (centres undefined), the B-score was -0.931 (inactive).

With `CCc1cc(=O)oc2cc(OCC(=O)N3CCCc4ccccc43)ccc12`, the B-score is 8.41 (active). With `CCn1c(=N)c(C(=O)NCCCOC)cc2c(=O)n3cccc(C)c3nc21`, the B-score is -0.055 (inactive).

`C=CCNC(=O)CCCOc1cccc(C)c1`: the B-score is 0.267 (inactive).

Turning to `CC(C)(C)c1nc(NCC2CCCO2)c2nnn(Cc3ccccc3)c2n1` (centres undefined), the B-score was 0.157 (inactive). The figure for `CSC1=NCCN1C(=O)c1ccc(S(=O)(=O)N2CCOCC2)cc1` is -0.521 (inactive); for `COc1ccc(-n2c(SC)nc(O)cc2=O)cc1` it is 0.0194 (inactive). For `COc1ccc(CCNC(=O)C2CCN(c3nn4c(=O)cc(C)nc4s3)CC2)cc1OC` the value was -0.543 (inactive). The figure for `C#CCNc1nc(C(C)C)nc2c1nnn2Cc1ccccc1F` is 8.02 (active); for `COc1cccc(N2CC(C(=O)Nc3c(C)cccc3C)CC2=O)c1` (centres undefined) it is 0.869 (inactive); for `CCOc1ccccc1/C=c1\sc2nc(-c3ccco3)nn2c1=O` it is -0.399 (inactive).

On to `CCOCC(=O)NCc1ccc2c(c1)cc(C)n2C`, for which the B-score was 0.132 (inactive). For `CCCN1Cc2cccc(C(=O)NCc3ccccc3)c2C1=O` the value was 11.5 (active). For `O=S(=O)(c1cccs1)N1CCN(Cc2ccccc2)CC1` the value was 0.549 (inactive). Turning to `CC1C(c2ccccc2)=[N+]([O-])C2(CCCC2)N1O` (centres undefined), the B-score is 0.0193 (inactive). `CCOc1ccc(-c2nnn(CC(=O)N3CCN(c4ccc(OC)cc4)CC3)n2)cc1OCC`: the B-score is 3.84 (active). For the compound `O=C(O)c1ccc(NC(=O)c2cccs2)cc1`, the B-score is 0.0162 (inactive). For `COC(=O)c1ccc(NC(=O)c2ccco2)cc1` the value was -1.96 (inactive).

Regarding `CC(=O)CCS(=O)(=O)c1ccc(C)c(C)c1`, the B-score was 1.88 (inactive).

On to `Cc1ccc(OCc2nc(C#N)c(N3CCCC3)o2)cc1`, for which the B-score is 2.17 (inactive). In the case of `COc1cc2[nH]c(=O)n(CCC(=O)NC3CCN(Cc4ccccc4)CC3)c(=O)c2cc1OC`, the B-score is -0.633 (inactive). The figure for `COc1ccc(CCNC(=O)CSc2nc(C)nc3c2oc2ccccc23)cc1OC` is 1.41 (inactive); for `Cc1ccccc1C(=O)Nc1cccc(-c2nnc(SCC(=O)O)n2C)c1` it is -0.574 (inactive). As for `CCOC(=O)N1CCC(NC(=O)COc2cc(=O)n(C)c3ccccc23)CC1`, the B-score is 0.112 (inactive).

Turning to `Cc1ccc(-c2cc(C(F)(F)F)n3nc(C(=O)N4CCCC4)cc3n2)cc1`, the B-score is 1.18 (inactive). In the case of `Cc1nnc(SCC(=O)NCCOc2ccc(Cl)cc2)n1-c1ccccc1`, the B-score is 0.122 (inactive). With `O=c1c2ccccc2nc(CSc2nnnn2-c2ccccc2)n1-c1ccccc1`, the B-score was 0.263 (inactive). As to `Cc1ccc(C)c(S(=O)(=O)n2cnc3ccccc32)c1`, the B-score is 0.135 (inactive). With `Cn1c(=O)[nH]c(=O)c2c1nc(N1CCN(CCO)CC1)n2CCSc1nc2ccccc2s1`, the B-score was 0.525 (inactive). As for `CC1=C2C(=O)OC(c3ccoc3)C2(C)CCC1` (centres undefined), the B-score is -0.874 (inactive).

`CCn1nc(C(=O)OCC(=O)N2c3ccccc3CC2C)c2ccccc2c1=O` (centres undefined): the B-score was 4.38 (active). As to `O=C(c1ccco1)N(Cc1nc2ccccc2c(=O)[nH]1)C1CCCC1`, the B-score is -0.0551 (inactive). For `COc1ccc(OC)c(S(=O)(=O)Nc2ccccc2F)c1` the value was 0.662 (inactive); for `CCSc1nc2c(c(=O)[nH]1)C(c1cccnc1)C(C(=O)OC(C)C)=C(C)N2` (centres undefined), 0.843 (inactive); for `CC1CCN(c2nc3c(c(=O)[nH]c(=O)n3C)n2CCCc2ccccc2)CC1`, 3.73 (active).

As to `COc1ncnc2c1N=C1CC(C)(C)CC(N)=C1S2`, the B-score is 3.41 (active). In the case of `COC(=O)Cc1cc(=O)n(-c2nc3ccccc3s2)[nH]1`, the B-score is 0.0542 (inactive). For the compound `COc1ccc(C2CC(c3ccc(Cl)cc3Cl)Nc3nc(N)nn32)cc1OC` (centres undefined), the B-score was -0.179 (inactive). For `COC(=O)c1sc(NC(=O)c2csc3c2CCCC3)nc1C`, the B-score was 0.102 (inactive). Turning to `Cc1occc1C(=O)Nc1nnc(C2CCCCC2)s1`, the B-score is 0.299 (inactive). For `CN(C)c1nc(N)nc(CSc2nnnn2-c2cccc3ccccc23)n1` the value was 7.63 (active). The figure for `O=C(Nc1nncs1)c1ccccc1NS(=O)(=O)c1cccs1` is -0.0134 (inactive). The figure for `CCc1nc(Nc2ccc3nccnc3c2)c2oc3ccccc3c2n1` is -1.78 (inactive); for `CC(C)c1cc(C(=O)O)on1` it is 3.98 (active). For `Cc1cc(/C=N/n2cnnc2)c(C)n1-c1cccc(C(=O)O)c1`, the B-score was -0.0541 (inactive).

With `CNC(=O)CN1C(=O)c2ccccc2S1(=O)=O`, the B-score was 0.686 (inactive). With `COC(=O)C1C(=O)c2c([nH]c(C(=O)OCCSC)c2C)CC1C` (centres undefined), the B-score is 0.0229 (inactive). The figure for `COc1cccc(C2/C(=C(/O)c3ccc(F)cc3)C(=O)C(=O)N2CCN(C)C)c1` (centres undefined) is -0.0254 (inactive). In the case of `COC(=O)c1ccccc1NC(=O)C1CCN(S(=O)(=O)c2cc(OC)ccc2OC)CC1`, the B-score is 16.9 (active).

As to `CC1(C)CC(=O)C(C=NCc2cccnc2)=C(O)C1`, the B-score was 1.34 (inactive). `COC(=O)c1ccccc1NC(=O)CSc1ccccn1`: the B-score is 3.05 (inactive). The figure for `CCOC(=O)c1c(NC(=O)CSc2nnc(CN3CCOCC3)n2C)sc2c1CCCC2` is 6.03 (active); for `Cc1cc2cc(CNC(=O)c3ccc(S(=O)(=O)N4CCOCC4)cc3)ccc2[nH]1` it is 0.133 (inactive). For `CC(=O)c1cccc(NC(=O)c2ccncc2)c1`, the B-score was -0.215 (inactive).

Consider `Cc1ccc(S(=O)(=O)NCc2nc3ccccc3c(=O)n2N)cc1`, for which the B-score was -0.0901 (inactive). For `CC(C)(C)n1nnnc1C(c1ccc2ncccc2c1)N1CCSCC1` (centres undefined) the value was -0.519 (inactive); for `CCOC(=O)c1[nH]c2ccc(OC)cc2c1NC(=O)N1CCOCC1`, 1.26 (inactive).

For `Cc1cccc(Cn2c(SCCO)nc3c2c(=O)n(C)c(=O)n3C)c1`, the B-score was 0.248 (inactive). Turning to `CCOC(=O)CN1C(=O)C(O)(CC(=O)c2ccccn2)c2ccccc21` (centres undefined), the B-score is -0.341 (inactive). For `COc1ccc(CCn2nnnc2C(c2ccccc2)N2CCN(C)CC2)cc1OC` (centres undefined) the value was 0.116 (inactive); for `O=C(NCc1ccco1)c1nc(-c2ccccc2)n(-c2ccccc2)n1`, -1.33 (inactive); for `O=C(O)c1ccc(-n2cccc2)cc1O`, -0.446 (inactive). The figure for `CCOC(=O)C(C)Oc1cccc2c(=O)n(CC(=O)N3CCc4ccccc43)ccc12` (centres undefined) is 0.245 (inactive). The figure for `O=C1CCCC2=C1C(c1cccs1)n1nc(SCc3ccccc3)nc1N2` (centres undefined) is 0.252 (inactive). `CCOC(=O)c1ccn(-c2nc(-c3ccco3)cc(C(F)(F)F)n2)n1`: the B-score is -0.161 (inactive).

As for `Cn1nnnc1SCc1cc(=O)[nH]c2ccccc12`, the B-score is 0.325 (inactive). The figure for `CC(C)C(=O)Nc1cccc(C(=O)Nc2ccc3c(c2)OCO3)c1` is -3.26 (active); for `Cc1ccc(-n2nc3c(c2NC(=O)CCC2CCCCC2)CS(=O)C3)cc1` (centres undefined) it is -0.56 (inactive); for `N#CCSc1nc2ccccc2c(=O)n1-c1ccccc1` it is 7.87 (active).

As to `O=C(C1CCN(CC2CCCCC2)CC1)N1CCCC1`, the B-score was 0.0452 (inactive). For `Cn1c(=O)c2[nH]c(NCC3CCCO3)nc2n(-c2ccccc2)c1=O` (centres undefined) the value was 2.53 (active).
